# From PubChem
# S2 tox – Viability Counterscreen for Primary qHTS for Inhibitors of ATXN expression. Potency, µM (series often up to 56.7 µM), hits mostly cytotoxic. 0.49% of 400,000 active. S2 cells (HEK-293 line with an ATXN2-luciferase reporter) viability, CellTiter-Fluor protease fluorescence, 24 h; note: nearly all actives have a fitted effect of over 40% in size
# ATXN2 expr inh – Primary qHTS for Inhibitors of ATXN expression. HEK-293 ATXN2-luciferase reporter, luminescence, 24 h. Potency, µM (series often up to 57 µM), for inactives: top-dose activity change, negative = inhibition, most hits filed as inhibitors. 0.72% of 360,000 active; note: % is set by controls: 0 for no effect and ±100 for the full control effect; nearly all actives have a fitted effect of over 55% in size
#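 ATXN2-luciferase reporter cells (luciferase flanked by upstream and downstream ATXN2 gene portions) were treated 24 h at 37 °C with compounds at up to 57 uM. SteadyGlo luminescence gave expression; GF-AFC fluorescence gave viability.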
# KB-3-1 cytotox – qHTS assay for MDR1-selective chemotherapeutics: Primary screen using the parental adenocarcinoma cell KB-3-1; KB-3-1 viability, CellTiter-Glo ATP luminescence, 72 h; Potency, µM (doses to about 46.1 µM), hits mostly cytotoxic; 1.4% of 400,000 active; AID 1347075, 2019; note: % is set by controls: 0 for no effect and ±100 for the full control effect; nearly all actives have a fitted effect of over 60% in size
#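 72 h, 37 °C compound treatment of KB-3-1 parental cells; CellTiter-Glo added, 10 min, luminescence read. Data corrected against DMSO-only plates and normalized before curve fitting.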
# KB-V1 cytotox – qHTS assay for MDR1-selective chemotherapeutics: Primary screen using the drug-selected MDR subline cells KB-V1; Potency, µM (top dose mostly 46.1 µM), hits mostly cytotoxic; KB-V1 MDR cells viability, CellTiter-Glo, 72 h; AID 1347076, 2019; 3.4% of 400,000 active; note: % is set by controls: 0 for no effect and ±100 for the full control effect; nearly all actives have a fitted effect of over 60% in size
#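 KB-V1, DMEM (no phenol red) + 10% FBS; cpd pin-transferred, titration series; 72 h, 37 degrees C; CellTiter-Glo, luminescence. Data normalized, curve-fit.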
# HT1080 IDH1KD tx – qHTS for induction of synthetic lethality in tumor cells producing 2HG: qHTS for the HT-1080-IDH1KD cell line | Potency, µM (top dose mostly 46.1 µM), inactives show top-dose activity, negative = toxicity, most hits filed as cytotoxic | 2% of 360,000 active | HT-1080 IDH1 knockdown viability, ATP luminescence, 48 h;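 note: 0% = DMSO wells and -100% = cell-free medium wells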
#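 CellTiter-Glo luminescence after 48 h compound exposure at 37 degrees C of IDH1-knockdown HT-1080 cells in 5% FBS RPMI. %Activity scaled between DMSO wells and cell-free media wells, with curves fitted and assigned curve classes.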
# HT1080-NT tox – qHTS for induction of synthetic lethality in tumor cells producing 2HG: qHTS for the HT-1080-NT fibrosarcoma cell line; 1.6% of 360,000 active; Potency, µM (doses to about 46.1 µM), inactives show at the highest dose activity, negative = less viability, most hits filed as cytotoxic; HT-1080-NT fibrosarcoma viability, CellTiter-Glo ATP luminescence, 48 h; AID 686970, 2013;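 note: NT is the 2HG producing partner of a matched IDH1 knockdown line; 0% = DMSO-treated cells and -100% = media-only wells without cells; nearly all actives have a fitted effect of over 55% in size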
#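 Toxicity toward the 2HG-producing NT line was scored as %Activity, normalised to DMSO and no-cell wells, from CellTiter-Glo luminescence after 48 hours' treatment.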
# Numbers without * were called inactive; i = inactive; ? = inconclusive; / = no result given; ! = repeats disagree; [ ] = another dose, or the depositor's remark. A selection: hits, their analogues and other compounds. The true share with any hit is near 6.2%. Calls come from the whole dose curve; as a rule, active = well fitted curve in the direction sought with a large enough effect; inconclusive = small, poorly fitted or top-dose-only effect, or another doubt; inactive = no such curve, though single readings can be large; an effect the other way counts as inactive or inconclusive. Potency is the fitted concentration of half-maximal effect.
SMILES,S2 tox,ATXN2 expr inh,KB-3-1 cytotox,KB-V1 cytotox,HT1080 IDH1KD tx,HT1080-NT tox
COc1ccc(C2C3=C(COC3=O)Oc3cc4c(cc32)OCO4)cc1OC (stereo not given),i,-10%,0.92µM*!,?,?,5.8µM*
CN1CCN(c2ccc(Cl)cc2NC(=O)c2cccc(S(=O)(=O)N(C)C)c2)CC1,i,-21%,i,i,14%[9.24 µM],?
OCCNc1nc(C2CC2)nc2c1nnn2Cc1ccccc1Cl,i,-5%,i,6.5µM*,?,-11%
N#CC1=C(N)Oc2ccc3ccccc3c2C1c1cccnc1 (stereo not given),/,/,?,5.2µM*,?,8.2µM*
COc1ccc(-c2[nH]ncc2/C=C(/C#N)C(=O)NC2CCCCCC2)cc1,?,?,?,i,?,18µM*
c1ccc(Cc2c(-c3ccccc3)nc3c4ccccc4ccn23)cc1,i,17%,i,i,8%,5%
CC(C)CCNC(=O)c1cnn2c(C(F)(F)F)cc(-c3ccco3)nc12,i,?,?,11µM*,?,1%
COc1ccc(-n2nc(C(=O)N3CCN(c4ccccc4OC)CC3)c3c4ccccc4n(C)c3c2=O)cc1Cl,i,6%,i,i,/,/
COc1ccc(Cl)cc1NC(=O)Cn1cnc2sc(C)c(S(=O)(=O)N3CCN(c4ccccc4OC)CC3)c2c1=O,i,14%,i,i,/,/
COc1ccc(-c2csc(-c3nc(-c4ccc(Br)s4)cs3)n2)cc1F,i,0%,i,i,/,/
Cc1c(C(=O)C(=O)N2CC=C(c3ccccc3)CC2)c2ccccc2n1C,i,-19%,2.9µM*,3.7µM*,2.3µM*,2.6µM*
Cc1ccc(Cl)cc1N1CCN(C(=O)Cc2c(C(=O)O)c(C)cn2C)CC1,i,19%,i,?,/,/
COc1ccc2c(=O)cc(-c3ccncc3)oc2c1OC,i,-25%,?,?,23µM*,?
COC(=O)[C@@]1(Cc2ccc(OC)cc2)[C@H]2c3cc(C(=O)N4CCCC4)n(Cc4ccc(S(C)(=O)=O)cc4)c3C[C@H]2CN1C(=O)c1ccccc1,i,-5%,i,?,-21%,-20%
CC(=O)/C(C#N)=C1\NC(=O)C(Cc2ccc(C)c(C)c2)S1 (stereo not given),i,24%,15µM*,5.8µM*,?,-18%
Cc1ccc(-c2csc3nnc(SCC(=O)N4CCN(Cc5ccccc5)CC4)n23)cc1,i,9%,i,6.5µM*,-5%,-8%
COc1ccc(-c2[nH]c(-c3ccc(C)cc3)nc2SCC(=O)NCC2CCCO2)cc1 (stereo not given),/,/,i,i,/,/
COc1ccc(-c2cc(C)nc3c(-c4ccc(OC)c(OC)c4)c(C)nn23)cc1,?,?,i,i,/,/
O=C(Cn1cnc2nc3c(cc2c1=O)CCCC3)N1CCN(c2ccccc2)CC1,i,13%,i,?,/,/
CCOc1ccc(-c2nnn(CC(=O)NCc3ccccc3)n2)cc1,i,-15%,6.5µM*,?,-9%,-2%
COc1ccc(/C=N\NC(=O)COc2ccccc2Cl)cc1Cn1nc(C)cc1C,?,-31%,i,i,?,?
Cc1ccc(N2C(=O)c3cccc4c(N5CCN(C)CC5)ccc(c34)C2=O)c2cccnc12,/,-27%,i,i,11µM*,?
Cc1cc(C(F)(F)F)n(-c2nc(C(=O)NN)cs2)n1,i,6%,i,i,-16%,-7%
